Laboratory results: PubChem BioAssay AID1347383 (Zoeller Lab, School of Medicine, Boston University, 2020)
Calls of active or inactive are those of the source.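 The calls were made as follows: active = cell survival after UV exposure 2 SD above solvent-only control wells at 10 µM, confirmed on one or two repeats; inactive = the rest.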

test: protection of CHO cells from pyrene-fatty acid UV killing, primary screen, phospholipid biosynthesis inhibitor project, ZR-82 cells, Analyticon library, screen 2 (AID 1347383); details: ZR-82 CHO cells, CellTiter Blue, at 10 µM, peroxisome-deficient CHO-K1 variant, with DGAT-1, DGAT-2 and ACAT inhibitors;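 also: survival reflects blocked phospholipid synthesis cutting uptake of the phototoxic fatty acid; compound and fatty acid exposure 3 h then viability read next day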

Structure (SMILES) | outcome
COc1ccc(C)c2c(O)c(CC=C(C)C)c(=O)oc12 | inactive
CC1CCCC[C@H]2C(=O)C=C[C@H](O)[C@@H]2CC(=O)O1 (stereo not given in full) | inactive
C/C=C(/C(=O)O)N1C(=O)C=C(C)C1=O | inactive
CC(=O)OC1CC2C(C)(C)C(=O)C=CC2(C)C2CC(=O)C3=C(CCC3C3=CC(O)OC3=O)C12C (stereo not given) | inactive
CC1=C(C)C(=O)OC(C(C)C2C(O)CC3C4C5OC5C5(O)CC=CC(=O)C5(C)C4CCC32C)C1 (stereo not given) | inactive
COc1cc(CCc2ccccc2)cc(O)c1C/C=C(\C)CCC=C(C)C | inactive
O=C(CCc1ccc(O)c(O)c1)CCC(O)Cc1ccc(O)c(O)c1 (stereo not given) | inactive
CNC(=O)Oc1ccc2c(c1)[C@]1(C)CCN(C)[C@@H]1N2C | inactive
CC/C=C\CC1C(=O)C=CC1(CCCCC1CCC(=O)O1)OC(C)=O (stereo not given) | inactive
C=C1C(=O)O[C@@H]2C[C@H](C)[C@@]3(O)C=C(C(C)=O)C4(CC3C[C@H]12)C(=O)O[C@H]1C[C@@H](C)C(CCC(C)=O)=CC[C@H]14 (stereo not given in full) | inactive
O=C1c2ccc(O)cc2C(=O)c2ccc(O)cc21 | inactive
CC[C@]12CCCN3CCc4c(n(c5ccccc45)C(=O)C1)[C@@H]32 | inactive
CC(=O)C(C)C(O)C(C)c1ccc(CO)cc1/C=C/CO (stereo not given) | inactive
CCCCCCCCCCCCCCCCC1C(=O)OC(C)C1OC (stereo not given) | inactive
CCCCCC(O)CC(O)CC(=O)O (stereo not given) | inactive
CC/C=C/CC1=C(CCCCCCCC(=O)O)CCC1=O | inactive
O=c1ccc2nccc3c4ccccc4n1c23 | inactive
CC1(C)O[C@]23C[C@H]1C[C@H](OC(=O)c1ccoc1)[C@]2(C)[C@@H](OC(=O)c1ccoc1)CCC3(C)O (stereo not given in full) | inactive
O=C(/C=C/c1ccc(O)c(O)c1)N[C@@H](Cc1ccc(O)c(O)c1)C(=O)O | inactive
COc1cc2oc(=O)ccc2cc1[C@H]1OC(=O)[C@]2(C)OC12 (stereo not given in full) | inactive

Structure (SMILES) | outcome
O=C1CC2OC(C(O)c3ccccc3)C(O1)C2O (stereo not given) | inactive
COc1cc(CCC(=O)O)cc(OC)c1OC | inactive
O=c1c(O)c(-c2ccc(O)c(O)c2)oc2cc(O)cc(O)c12 | inactive
COc1cc(C[C@H]2COC[C@@H]2Cc2ccc(O)c(OC)c2)ccc1O | inactive
C/C=C/C1C=CC(O)C(O)C1C(O)C(C)=O (stereo not given) | inactive
C=CCc1ccc(O)c(O)c1 | inactive
N#CC(OC(=O)c1ccccc1)c1ccccc1 (stereo not given) | inactive
O=C1c2ccc(O)cc2O[C@@H](c2ccc(O)c(O)c2)[C@@H]1O | inactive
OC1CC(c2ccccc2)C(O)C(O)C1c1ccccc1 (stereo not given) | inactive
COc1cc(O)c(C(=O)c2c(C)cc(O)cc2OC)c(O)c1 | inactive
C=C(COC(=O)C(C)C)C1Oc2cc(C(C)=O)ccc2C1OC(=O)C(C)C (stereo not given) | inactive
CC(C)=CCC/C(C)=C/CC(O)/C(C)=C/Cc1cc(C(=O)O)ccc1O (stereo not given) | inactive
COc1c(C2=Cc3ccc(O)cc3OC2)ccc(O)c1CC=C(C)C | inactive
CC1(C)CC2C3OC(O)C4(O)OC(C)(CC34)C2C1 (stereo not given) | inactive
O=C(O)c1cc(O)c2c(c1)C(=O)c1cc(O)cc(O)c1C2=O | inactive
C[C@@H]1C[C@@H](O)C2[C@@](C)(CO)CCC[C@]2(C)[C@@]1(O)CCc1ccoc1 (stereo not given in full) | inactive
OC1C(c2ccccc2)CCC(O)(c2ccccc2)C1O (stereo not given) | inactive
Oc1cc(O)c2c(c1)O[C@H](c1ccc(O)c(O)c1)[C@@H](O)C2 | inactive
O=C(CCc1ccc(O)cc1)c1c(O)cc(O)cc1O | inactive
OCc1ccccc1O[C@@H]1O[C@H](CO)[C@@H](O)[C@H](O)[C@H]1O | inactive
